In PubChem BioAssay AID651597 (National Center for Advancing Translational Sciences (NCATS), 2012):
The campaign covered roughly 1,100 compounds. About 390 (35%) were called active. Inconclusive results (about 30%) are left out. The list shows a part of the results. Unmarked numbers belong to inactive results. The call rests on the fitted dose curve; in most records, active means well fitted inhibition curve with a large enough effect; inconclusive means small, poorly fitted or top-dose-only effect; inactive means flat fitted curve, though single readings scatter.

molecular target: Luciferin 4-monooxygenase (Photinus pyralis) (UniProt P08659); test: qHTS of Nrf2 Activators: Hit Validation in Secondary FLuc Assay; conditions: firefly luciferase inhibition counter-screen, luminescence; series mostly up to 57.5 µM; activity, negative = inhibition: at the top concentration; further: nearly all actives have a fitted effect of over 65% in size
Outline: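 Counter-screen on purified firefly luciferase with ATP and D-luciferin at Km concentrations; compounds flagged if they inhibit the enzyme, indicating possible reporter stabilization rather than ARE activation.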
On the % scale 0 is the no-effect control and ±100 the full control effect; potency means the concentration at half of the fitted maximal effect.

Row | SMILES | activity, negative = inhibition | Potency
1 | Cn1c(SCC(=O)N/N=C/C=C\c2ccccc2[N+](=O)[O-])nc2ccccc21 | -28.9% | 
2 | CNc1ccccc(C(=O)/C=C/c2ccccc2OC)c1=O |  | 5.36 µM (active)
3 | C/C(=N\NC(=O)c1c[nH]c2ccccc12)c1ccco1 |  | 7.57 µM (active)
4 | N/C(=N\OC(=O)c1ccccc1Cl)c1ccncc1 |  | 4.78 µM (active)
5 | Clc1cccc(Cc2c(-c3ccco3)nc3c4ccccc4ccn23)c1 |  | 1.9 µM (active)
6 | FC(F)(F)c1cc(-c2cccs2)nc(NCc2ccco2)n1 | -2% | 
7 | FC(F)(F)c1cc(-c2ccco2)nc(-n2nnc3ccccc32)n1 | -18.6% | 
8 | COc1ccc(Cl)cc1NC(=O)CCS(=O)(=O)c1cccc2nonc12 | -0.0594% | 
9 | COc1cccc(C(=O)Oc2ccccc2/C=C\C(=O)c2cc3ccccc3o2)c1 |  | 1.51 µM (active)
10 | COc1ccc(S(=O)(=O)N2CCN(C(=O)c3ccc([N+](=O)[O-])o3)CC2)cc1 | 8.39% | 
11 | Cc1sc2c(c1C)C(=O)NC(c1ccccc1F)N2 (configuration not stated) |  | 2.39 µM (active)
12 | COC(=O)c1sccc1NC(=O)c1cc(C)on1 | 6.05% | 
13 | Oc1ccccc1Nc1nc2ccccc2n2nnnc12 |  | 10.7 µM (active)
14 | O=C(COC(=O)/C=C/c1ccco1)Nc1ccc(F)cc1Cl | -5.05% | 
15 | COc1ccc(OC)c(C(=O)Nc2c(O)ccc3ccccc23)c1 |  | 15.1 µM (active)
16 | Cc1cc(C)n(-c2nc3ccccc3c(=O)n2OCc2ccc(F)cc2)n1 | -3.71% | 
17 | O=C(Nc1ccc(Br)c(C(F)(F)F)c1)c1ccccc1 |  | 9.53 µM (active)
18 | Cc1ccc(Cc2c(-c3ccco3)nc3c(C)cc(Br)cn23)cc1 |  | 5.36 µM (active)
19 | Cc1cc(NC(=O)CC(C)(C)C)nc2c1c(=O)oc1ccccc12 | -2.51% | 
20 | Fc1cccc2sc(Nc3nc4ccccc4s3)nc12 |  | 2.13 µM (active)
21 | Cn1nnnc1Sc1ncnc2scc(-c3cccc4ccccc34)c12 | -25.5% | 
22 | Cn1c(N)c(C(=O)COC(=O)c2nc(Cl)ccc2Cl)c(=O)n(C)c1=O | -3.17% | 
23 | COc1ccccc1CNC(=O)COC(=O)c1cc(-c2ccco2)nc2ccccc12 |  | 5.36 µM (active)
24 | O=C(NCc1ccccc1)c1c(Cl)nc(Cl)c(Cl)c1Cl | 2.71% | 

Row | SMILES | activity, negative = inhibition | Potency
25 | Cc1nc2ccccc2c(=O)n1NCc1cc(Br)cs1 | -27.8% | 
26 | CC(OC(=O)/C=C/c1ccc2ccccc2n1)C(=O)Nc1ccc(S(N)(=O)=O)cc1 (configuration not stated) | -27.1% | 
27 | O=[N+]([O-])c1ccccc1N/N=C/c1c[nH]c2ccccc12 |  | 0.601 µM (active)
28 | O=[N+]([O-])c1cncc([N+](=O)[O-])c1Nc1cccc(O)c1 |  | inactive
29 | CCc1ccc(/C=C/c2c([N+](=O)[O-])c(=O)n(C)c(=O)n2C)cc1 | -27.8% | 
30 | O=C(Nc1cc2nn(-c3ccccc3)nc2cc1Cl)c1ccco1 |  | 0.849 µM (active)
31 | N#C/C(=C(/O)c1ccco1)c1nc2ccccc2[nH]1 |  | 3.79 µM (active)
32 | O=C1/C(=C\c2ccco2)NC(=S)N1c1ccccc1 |  | 8.49 µM (active)
33 | O=C(/C=C/c1ccc2c(c1)OCO2)c1ccc(O)cc1O |  | 1.9 µM (active)
34 | N#C/C(=C\c1c(Oc2ccc(Cl)cc2)nc2ccccn2c1=O)C(=O)NC1CCS(=O)(=O)C1 (configuration not stated) | -26.8% | 
35 | Cc1ccc2nc(N(CCN(C)C)C(=O)/C=C/c3cccs3)sc2c1 | -22.7% | 
36 | COc1ccc(N2CCCC2)c(NC(=O)c2ccc([N+](=O)[O-])o2)c1 | -4.51% | 
37 | COc1ccc(NC(=O)c2cc(-c3cccs3)on2)c(OC)c1 | -23.9% | 
38 | O=C1N/C(=N\N=C\c2ccco2)SC1Cc1ccc(F)cc1 (configuration not stated) | -17.3% | 
39 | Clc1ccc2c(NCc3ccccn3)ncnc2c1 | -0.91% | 
40 | CC(=O)c1cc2c(cc1NC(=O)CSc1nc3ccccc3o1)OCO2 | -5.24% | 
41 | CCc1cc2c(NCc3ccco3)ncnc2s1 | -4.96% | 
42 | Cc1nc2nc(-c3ccccc3)nn2c(C)c1Cl |  | 3.38 µM (active)
43 | Cc1n[nH]c(=S)n1/N=C/c1ccc(-c2ccccc2[N+](=O)[O-])o1 |  | 9.53 µM (active)
44 | S=c1[nH]nc(-c2ccco2)n1/N=C/c1ccccc1 | -27.4% | 
45 | CN1C2CCC1/C(=C\c1ccccc1)C(=O)/C2=C\c1ccccc1 | -3.98% | 
46 | CCC1C/C(=C/c2cccs2)C(=O)/C(=C/c2cccs2)C1 (configuration not stated) | -23.6% | 
47 | CC(=O)Nc1nc2cccc([N+](=O)[O-])c2s1 | -5.67% | 
48 | Clc1nc(NCc2ccco2)nc(N2CCCCC2)n1 | -3.37% | 

Row | SMILES | activity, negative = inhibition | Potency
49 | O=C(NC1CCCCC1)N(c1ccccc1)c1nnc(-c2cccc([N+](=O)[O-])c2)s1 |  | 16.9 µM (active)
50 | Cc1ccc(S(=O)(=O)c2nc(S(C)(=O)=O)sc2N2CC(C)OC(C)C2)cc1 (configuration not stated) | 8.48% | 
51 | CNc1ccc(Br)cc(C(=O)/C=C/c2ccc(Cl)cc2Cl)c1=O |  | 4.78 µM (active)
52 | O=c1cc(-c2ccccc2Cl)oc2c(Br)ccc(O)c12 |  | 2.39 µM (active)
53 | COCCn1c(=NC(=O)c2cc(Cl)sc2Cl)sc2cc(S(N)(=O)=O)ccc21 |  | 15.1 µM (active)
54 | Cc1ccc(N=C2NC(=O)/C(=C/C=C/c3ccco3)S2)cc1 |  | 8.49 µM (active)
55 | Cc1ccc2ccc(C3C(=O)c4ccccc4C3=O)nc2c1 |  | 0.269 µM (active)
56 | CCNc1nc(NCC)nc(N(C)/N=C/c2ccco2)n1 | 0.966% | 
57 | O=C(/C=C/Nc1ccc(F)c(Cl)c1)c1ccco1 |  | 1.69 µM (active)
58 | O=C(Oc1cccc(-c2cnc3ccccc3n2)c1)c1ccco1 |  | 10.7 µM (active)
59 | Cc1ccc(-n2nc3c([n+]2[O-])CCc2c-3no[n+]2[O-])cc1 | -5.82% | 
60 | Cc1ccc(C(=O)OCc2c(C)noc2C)cc1NC(=O)c1ccco1 | 1.47% | 
61 | O=C(/C=C/c1ccco1)Nc1cccnc1Cl |  | 6.01 µM (active)
62 | COc1ccccc1NC(=O)/C(C#N)=C/C=C/c1ccco1 | -4.16% | 
63 | CC(=O)Nc1ccc(O)c(-c2nc3ccccc3s2)c1 |  | 2.13 µM (active)
64 | O=C1C(=Cc2cccc(F)c2)Cc2ccccc21 |  | 1.51 µM (active)
65 | COc1ccc(Nc2nc(C)nc3sc4c(c23)CCC4)cc1O | -21.5% | 
66 | O=C(Nc1cnc2ccccc2c1)c1ccco1 |  | 1.35 µM (active)
67 | c1ccc(Cn2ncc3c(NCc4ccco4)ncnc32)cc1 | 3.05% | 
68 | Oc1ccc2ccccc2c1/C=C/c1ccc2c(Br)cc(Br)c(O)c2n1 |  | 10.7 µM (active)
69 | COC(=O)c1sccc1NC(=O)c1cccc(Cl)c1 | -4.91% | 
70 | O=C(CC1S/C(=N/N=C/c2ccco2)NC1=O)Nc1ccccc1 (configuration not stated) | -0.127% | 
71 | O=C(Nc1ccc(F)cc1)c1sccc1SCc1cccc(C(F)(F)F)c1 | -4.78% | 
72 | O=C(Nc1c(O)c2ccccc2[nH]c1=O)c1ccco1 | -21.5% | 
